From PubChem BioAssay (NCI) come the findings set out here.

About 79,000 compounds went through this panel and 15% of them were active in at least one assay; those are over-represented in the sample as a whole. A number with no mark means an inactive call. Activity calls are given as the source filed them. Rule as the data show it: active = growth inhibition above about 70%; inactive = the rest.

The assay is described as follows: NCI Yeast Anticancer Drug Screen. Data for the sgs1 strain (AID 173).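 Also: 0% = growth of vehicle-only control cultures.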 To be noted: S. cerevisiae sgs1 mutant, stronger effect = higher value. As for the experimental part: Growth inhibition of yeast strains with defined genetic alterations is measured as a screen for potential anti-cancer activity. Selected strains with alterations in DNA damage repair or cell cycle control were exposed to compounds and growth inhibition was measured relative to vehicle treated controls. The strain used in this assay is sgs1

In the case of `COc1ccc(C2CC(C)(N3CCCC3)Oc3cc4c(cc32)OCO4)cc1` (stereo not given), the growth inhibition runs as follows: (at 1.2 µM) -4%; (at 3.7 µM) 9%; (at 11.0 µM) -18%; (at 33.0 µM) 17%; (at 100.0 µM) 83% (active).
`O=C(C#Cc1ccccc1)Nc1ccccc1`: the growth inhibition reads like this: (at 1.2 µM) -9%; (at 3.7 µM) -3%; (at 11.0 µM) 33%; (at 33.0 µM) 88% (active); (at 100.0 µM) 99% (active).
For `O=C1C(=C2CCCC2)CCC1CN1CCCCC1` (stereo not given), the growth inhibition reads like this: (at 1.2 µM) 34%; (at 3.7 µM) 30%; (at 11.0 µM) 63%; (at 33.0 µM) 87% (active); (at 100.0 µM) 97% (active).
For the compound `CC(C)N(CCCNc1c2ccccc2nc2cccc([N+](=O)[O-])c12)C(C)C`, the growth inhibition was 80% (active) (at 1.2 µM); 91% (active) (at 3.7 µM); 95% (active) (at 11.0 µM); 97% (active) (at 33.0 µM); 98% (active) (at 100.0 µM).
With `OB(O)c1ccccc1C#Cc1ccccc1`, the growth inhibition is -1% (at 1.2 µM); -1% (at 3.7 µM); 8% (at 11.0 µM); 19% (at 33.0 µM); 31% (at 100.0 µM).
For `CN(C)CCNc1ccc2ncn3c4ccc(O)cc4c(=O)c1c23`, the growth inhibition runs as follows: (at 1.2 µM) -21%; (at 3.7 µM) -17%; (at 11.0 µM) -3%; (at 33.0 µM) -16%; (at 100.0 µM) -23%.
For `Cc1ccc(S(=O)(=O)NC(=O)C2C(=O)CC3(CCCCC3)CC2=O)cc1`, the growth inhibition (at 1.2 µM) was -12%; the growth inhibition (at 3.7 µM) was -8%; the growth inhibition (at 11.0 µM) was 4%; the growth inhibition (at 33.0 µM) is 68%; the growth inhibition (at 100.0 µM) was 79% (active).
Take `CCOP(=O)(OCC)/C(C#N)=C/c1cccc(Oc2ccccc2)c1`: the growth inhibition was 10% (at 1.2 µM); 3% (at 3.7 µM); 44% (at 11.0 µM); 97% (active) (at 33.0 µM); 98% (active) (at 100.0 µM).
